# In PubChem BioAssay:
# Where “and” joins values, the source holds several entries; their conditions need not be identical. Equal values may be shown once. Calls of active or inactive are those of the source.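 The calls were made as follows, unless noted: active = thallium flux through the channel raised or lowered by more than 3 SD from vehicle-only wells, actives on both sides; inactive = the rest.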
# Assays:
# [1] = stimulators of nuclear beta-catenin in C2C12, primary screen, imaging, WNT3A-conditioned medium, mouse C2C12, NPC library (AID 1117326; in the data active = nuclear beta-catenin stimulation mostly above about 4.2%, no sharp cut-off; inactive = mostly below about 10%); conditions: stronger effect = higher value
# [2] = stimulators of insulin release from INS-1E, primary screen, cell-based, 5 mM glucose, NPC library (AID 1117329;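 active = compound raises insulin release from rat beta cells at 5 mM glucose, no numeric limit stated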); conditions: rat INS-1E insulin secretion, at 10 µM, stronger effect = higher value
# [3] = growth inhibition of GSK3B-pretreated HCT116 cells – cell-based, CellTiter-Glo, 0.2 to 20 µM (AID 1117336;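 active = compounds lowering colon cancer cell viability after pretreatment blocking the GSK3B kinase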); conditions: HCT116 viability after GSK3B inhibitor, at 20 µM, stronger effect = higher value
# [4] = inhibition of endothelial tube formation, primary screen, imaging, VEGF stimulated, CD31 staining, tube area, NPC library (AID 1117340;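 active = compound that reduces growth-factor-driven endothelial tube area in a mixed cell culture, no cutoff stated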); conditions: VEGF-stimulated ADSC/ECFC co-culture, at 10 µM, stronger effect = higher value
# [5] = glucagon-like peptide 1 release enhancers, primary assay, NCI-H716 cell line, NPC library (AID 1117341;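 active = compound raises GLP1 secretion from the human gut endocrine cells, with no numeric limit stated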); conditions: NCI-H716 cells, at 10 µM, stronger effect = higher value
# [6] = HCT116 colon cancer cell growth inhibition, primary screen, CellTiter-Glo luminescence, NPC library (AID 1117342;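 active = compounds that lower survival of HCT116 colon cancer cells in the luminescence readout, no numeric limit stated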); conditions: at 20 µM (top of the series)
# [7] = CellTiter-Glo luminescent readout of SW480 viability loss, NPC library primary (AID 1117343;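 active = compounds that lower viability of the colon cancer cells in the luminescence readout, with no numeric limit stated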); conditions: CellTiter-Glo luminescence; at 20 µM (top of the series)
# [8] = decreased DLD-1 cellular survival, CellTiter-Glo luminescent readout, NPC compound collection, primary HTS (AID 1117346;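 active = compounds that lower survival of DLD-1 colon cancer cells in the luminescence readout, no cutoff given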); conditions: DLD-1 viability, CellTiter-Glo luminescence; at 20 µM (top of the series)
# [9] = target: 6-phosphogluconate dehydrogenase, decarboxylating (Homo sapiens) (UniProt P52209); assay: 6PGD enzyme inhibitors, primary screen, biochemical, human, recombinant enzyme, NADPH absorbance (AID 1159550;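 active = at least 20% inhibition of 6-phosphogluconate dehydrogenase activity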); conditions: recombinant 6PGD, NADPH absorbance 341 nm; at 10 µM; stronger effect = higher value
# [10] = differential killing of epithelial or mesenchymal cells, primary screen, imaging, PC-3E GFP, TEM4-18 mCherry, co-culture (AID 1345086;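 active = compounds killing one labelled cell type while sparing the other, by normalised counts and ratio limits, not self-fluorescent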;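 as to all read-outs here: cells exposed to compound for 72 h before imaging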;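 as to red/green cell ratio (normalised): normalised mesenchymal count divided by normalised epithelial count so high means epithelial killing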); conditions: imaging cell counts, at 1 µM; for red/green cell ratio (normalised): actives lie on both sides, counts scaled to control wells, 1 = unselective
# [11] = survival rescue of mitochondrial mutant cells in low glucose, primary screen, MELAS cybrids, Rieske KO mouse fibroblasts, CellTiter-Glo (AID 1508586;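 active = mean z-score across replicates of 1.96 or higher in either the MELAS or the Rieske mutant cell line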;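 also: z relative to plate mean and SD of compound and empty wells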)
# [12] = system: F380Y; assay: modulators of BK channel variants, profiling panel, selectivity assay, cell-based, U2OS BacMam, thallium flux, beta subunits (AID 1259406); conditions: at 30 µM;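 also: initial slope of Thallos dye fluorescence rise after thallium is added; log ratio against the mean of 0.3% DMSO vehicle wells on the same plate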
# [13] = system: F380Y/beta1; assay: as above; conditions: at 30 µM
# [14] = system: F380Y/beta2Delta; assay: as above; conditions: at 30 µM
# [15] = system: F380Y/beta4; assay: as above; conditions: at 30 µM
# [16] = target: Calcium-activated potassium channel subunit alpha-1 (Homo sapiens) + Leucine-rich repeat-containing protein 26 (Homo sapiens) (UniProt Q12791+Q2I0M4); assay: as above; conditions: F380Y/Slo1WT/gamma1, at 30 µM
# [17] = system: R275C; assay: as above; conditions: at 30 µM
# [18] = system: R275C/beta1; assay: as above; conditions: at 30 µM
# [19] = ovarian cancer cell viability with rucaparib, profiling panel, oncology-focused library, rucaparib conditional (AID 1508598;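 active = normalized viability below 100% at a tested concentration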); conditions: patient-derived ovarian cancer cells, CellTiter-Glo viability, 144 h, stronger effect = lower value
# [20] = sensitizers of A549 cells to miR-34 induction, primary screen, imaging, A549 dox-inducible miR-34, nuclei and caspase counts (AID 1347080;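 active = compounds whose cell count with miR-34 switched on is under 0.7 times the count with it off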); conditions: A549 miR-34 inducible, Hoechst nuclei count, 48 h
# [21] = measured here: epithelial PC-3E GFP cell survival
# [22] = measured here: mesenchymal TEM4-18 mCherry cell survival
# [23] = MELAS cybrid survival, CellTiter-Glo 48 h, stronger effect = higher value
# [24] = Rieske KO mouse fibroblast survival, CellTiter-Glo 72 h
# [25] = stronger effect = lower value, cell number ratio, induced over uninduced
# [26] = measured here: relative caspase fold change +Dox/-Dox
# [27] = measured here: total cells with miR-34 induction, stronger effect = lower value
# [28] = measured here: total cells without miR-34 induction
# Calcium-activated potassium channel subunit alpha-1 (Homo sapiens) + Leucine-rich repeat-containing protein 26 (Homo sapiens), sequence (Q2I0M4 whole entry, looked up, one chain of several): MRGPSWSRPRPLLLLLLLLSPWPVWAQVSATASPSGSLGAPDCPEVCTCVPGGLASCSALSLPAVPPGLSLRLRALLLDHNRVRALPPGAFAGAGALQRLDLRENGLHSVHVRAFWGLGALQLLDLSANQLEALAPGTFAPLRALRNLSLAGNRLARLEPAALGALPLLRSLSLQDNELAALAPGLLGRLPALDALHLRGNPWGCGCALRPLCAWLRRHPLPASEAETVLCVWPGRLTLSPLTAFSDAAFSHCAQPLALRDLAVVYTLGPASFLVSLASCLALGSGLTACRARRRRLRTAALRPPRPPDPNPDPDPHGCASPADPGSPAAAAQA
# 6-phosphogluconate dehydrogenase, decarboxylating (Homo sapiens), sequence (P52209 whole entry, looked up): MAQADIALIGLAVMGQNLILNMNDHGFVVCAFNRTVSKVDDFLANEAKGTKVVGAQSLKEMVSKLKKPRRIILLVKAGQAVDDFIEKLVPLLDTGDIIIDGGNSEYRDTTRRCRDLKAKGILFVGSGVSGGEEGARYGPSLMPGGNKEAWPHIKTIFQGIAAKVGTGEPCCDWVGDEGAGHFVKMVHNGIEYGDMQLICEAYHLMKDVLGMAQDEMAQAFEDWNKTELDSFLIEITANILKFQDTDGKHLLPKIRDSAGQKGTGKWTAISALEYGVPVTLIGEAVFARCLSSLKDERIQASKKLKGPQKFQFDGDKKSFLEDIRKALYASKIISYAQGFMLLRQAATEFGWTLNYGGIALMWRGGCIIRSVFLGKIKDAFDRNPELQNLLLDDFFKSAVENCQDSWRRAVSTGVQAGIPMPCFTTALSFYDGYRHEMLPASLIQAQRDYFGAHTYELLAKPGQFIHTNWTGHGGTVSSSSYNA
structure (smiles),measurement,setting,value
CN[C@H]1CC[C@@H](c2ccc(Cl)c(Cl)c2)c2ccccc21,nuclear beta-catenin stimulation,[1]; at 10 µM,6.5% (inactive)
same,nuclear beta-catenin stimulation,"[1]; stimulation, at 2 µM",-1.4%
same,insulin secretion stimulation,[2],11.8% (inactive)
same,viability decrease,[3],98.7% (active)
same,tube area decrease,[4],67.1% (active)
same,GLP1 secretion stimulation,[5],7.5% (inactive)
same,inhibition of viability,[6],99.1% (active)
same,viability decrease (inhibition),[7],120% (active)
same,viability decrease (inhibition),[8],98% (active)
same,inhibition,[9],-2.43% (inactive)
same,red/green cell ratio (normalised),[10],1.12 (inactive)
same,normalised cell number,[10]; [21],0.93
same,normalised cell number,[10]; [22],1.05
same,z-score,[11]; [23],-0.257 (inactive)
same,z-score,[11]; [24],0.309
same,log fold change Tl+ flux,[12],0.286 (active) and 0.195 (active)
same,log fold change Tl+ flux,[13],0.844 (active) and 0.685 (active)
same,log fold change Tl+ flux,[14],0.62 (active) and 0.894 (active)
same,log fold change Tl+ flux,[15],1.13 (active) and 1.04 (active)
same,log fold change Tl+ flux,[16],0.123 (active) and 0.169 (active)
same,log fold change Tl+ flux,[17],-0.288 (active) and -0.259 (active)
same,log fold change Tl+ flux,[18],0.549 (active) and 0.546 (active)
O=c1[nH]cc(F)c(=O)[nH]1,nuclear beta-catenin stimulation,[1]; at 10 µM,6.3% (inactive)
same,nuclear beta-catenin stimulation,"[1]; stimulation, at 2 µM",1.7%
same,insulin secretion stimulation,[2],-3% (inactive)
same,viability decrease,[3],87.4% (active)
same,tube area decrease,[4],56.6% (active)
same,GLP1 secretion stimulation,[5],-0.1% (inactive)
same,inhibition of viability,[6],75.1% (active)
same,viability decrease (inhibition),[7],28.6% (inactive)
same,viability decrease (inhibition),[8],26.6% (inactive)
same,inhibition,[9],-1.95% (inactive)
same,red/green cell ratio (normalised),[10],0.94 (inactive)
same,normalised cell number,[10]; [21],0.82
same,normalised cell number,[10]; [22],0.77
same,z-score,[11]; [23],-0.415 (inactive) and 0.96 (inactive) and 1.17
same,z-score,[11]; [24],0.32 and 1.37 and 2.42
same,viability,"[19]; at 0.000305 µM, OCI-C5x cells, with rucaparib 10 µM, 100% = cells with rucaparib alone",118% (inactive)
same,viability,"[19]; at 0.000305 µM, OCI-C5x cells, without rucaparib",111% (inactive)
same,viability,"[19]; at 0.000305 µM, OCI-P5x cells, with rucaparib 20 µM, 100% = cells with rucaparib alone",113% (inactive)
same,viability,"[19]; at 0.000305 µM, OCI-P5x cells, without rucaparib",111% (inactive)
same,viability,"[19]; at 0.00122 µM, OCI-C5x cells, with rucaparib 10 µM, 100% = cells with rucaparib alone",121% (inactive)
same,viability,"[19]; at 0.00122 µM, OCI-C5x cells, without rucaparib",108% (inactive)
same,viability,"[19]; at 0.00122 µM, OCI-P5x cells, with rucaparib 20 µM, 100% = cells with rucaparib alone",115% (inactive)
same,viability,"[19]; at 0.00122 µM, OCI-P5x cells, without rucaparib",115% (inactive)
same,viability,"[19]; at 0.00488 µM, OCI-C5x cells, with rucaparib 10 µM, 100% = cells with rucaparib alone",115% (inactive)
same,viability,"[19]; at 0.00488 µM, OCI-C5x cells, without rucaparib",115% (inactive)
same,viability,"[19]; at 0.00488 µM, OCI-P5x cells, with rucaparib 20 µM, 100% = cells with rucaparib alone",104% (inactive)
same,viability,"[19]; at 0.00488 µM, OCI-P5x cells, without rucaparib",98.7% (active)
same,viability,"[19]; at 0.0195 µM, OCI-C5x cells, with rucaparib 10 µM, 100% = cells with rucaparib alone",129% (inactive)
same,viability,"[19]; at 0.0195 µM, OCI-C5x cells, without rucaparib",101% (inactive)
same,viability,"[19]; at 0.0195 µM, OCI-P5x cells, with rucaparib 20 µM, 100% = cells with rucaparib alone",111% (inactive)
same,viability,"[19]; at 0.0195 µM, OCI-P5x cells, without rucaparib",106% (inactive)
same,viability,"[19]; at 0.0781 µM, OCI-C5x cells, with rucaparib 10 µM, 100% = cells with rucaparib alone",103% (inactive)
same,viability,"[19]; at 0.0781 µM, OCI-C5x cells, without rucaparib",102% (inactive)
same,viability,"[19]; at 0.0781 µM, OCI-P5x cells, with rucaparib 20 µM, 100% = cells with rucaparib alone",106% (inactive)
same,viability,"[19]; at 0.0781 µM, OCI-P5x cells, without rucaparib",102% (inactive)
same,viability,"[19]; at 0.313 µM, OCI-C5x cells, with rucaparib 10 µM, 100% = cells with rucaparib alone",121% (inactive)
same,viability,"[19]; at 0.313 µM, OCI-C5x cells, without rucaparib",105% (inactive)
same,viability,"[19]; at 0.313 µM, OCI-P5x cells, with rucaparib 20 µM, 100% = cells with rucaparib alone",99.1% (active)
same,viability,"[19]; at 0.313 µM, OCI-P5x cells, without rucaparib",100% (inactive)
same,viability,"[19]; at 1.25 µM, OCI-C5x cells, with rucaparib 10 µM, 100% = cells with rucaparib alone",145% (inactive)
same,viability,"[19]; at 1.25 µM, OCI-C5x cells, without rucaparib",123% (inactive)
same,viability,"[19]; at 1.25 µM, OCI-P5x cells, with rucaparib 20 µM, 100% = cells with rucaparib alone",99.6% (active)
same,viability,"[19]; at 1.25 µM, OCI-P5x cells, without rucaparib",102% (inactive)
same,viability,"[19]; at 5 µM, OCI-C5x cells, with rucaparib 10 µM, 100% = cells with rucaparib alone",236% (inactive)
same,viability,"[19]; at 5 µM, OCI-C5x cells, without rucaparib",146% (inactive)
same,viability,"[19]; at 5 µM, OCI-P5x cells, with rucaparib 20 µM, 100% = cells with rucaparib alone",82.4% (active)
same,viability,"[19]; at 5 µM, OCI-P5x cells, without rucaparib",73.4% (active)
same,log fold change Tl+ flux,[12],-0.0334 (inactive)
same,log fold change Tl+ flux,[13],0.0119 (inactive)
same,log fold change Tl+ flux,[14],-0.0613 (inactive)
same,log fold change Tl+ flux,[15],-0.0444 (inactive)
same,log fold change Tl+ flux,[16],-0.0276 (inactive)
same,log fold change Tl+ flux,[17],-0.0492 (inactive)
same,log fold change Tl+ flux,[18],0.0262 (inactive)
N[C@@H](C(=O)N[C@@H]1C(=O)N2C(C(=O)O)=C(Cl)CS[C@H]12)c1ccccc1,nuclear beta-catenin stimulation,[1]; at 10 µM,0.3% (inactive)
same,nuclear beta-catenin stimulation,"[1]; stimulation, at 2 µM",1.1%
same,insulin secretion stimulation,[2],1.9% (inactive)
same,viability decrease,[3],12.5% (inactive)
same,tube area decrease,[4],-21% (inactive)
same,GLP1 secretion stimulation,[5],-1.7% (inactive)
same,inhibition of viability,[6],-1.63% (inactive)
same,viability decrease (inhibition),[7],26.8% (inactive)
same,viability decrease (inhibition),[8],-20.5% (inactive)
same,inhibition,[9],-9.98% (inactive)
same,red/green cell ratio (normalised),[10],1.23 (inactive)
same,normalised cell number,[10]; [21],0.9
same,normalised cell number,[10]; [22],1.1
same,fold change,[20]; [25],0.883 (inactive) and 0.884 (inactive)
same,fold change,[20]; [26],1.88 and 4.52
same,cell count,[20]; [27],8220 and 11700
same,cell count,[20]; [28],9320 and 13200
same,z-score,[11]; [23],0.0553 (inactive)
same,z-score,[11]; [24],-0.142
same,log fold change Tl+ flux,[12],-0.0277 (inactive)
same,log fold change Tl+ flux,[13],-0.0714 (inactive)
same,log fold change Tl+ flux,[14],-0.0661 (inactive)
same,log fold change Tl+ flux,[15],-0.0331 (inactive)
same,log fold change Tl+ flux,[16],-0.07 (inactive)
same,log fold change Tl+ flux,[17],0.0278 (inactive)
same,log fold change Tl+ flux,[18],0.0103 (inactive)
NCc1ccc(S(N)(=O)=O)cc1,nuclear beta-catenin stimulation,[1]; at 10 µM,0.8% (inactive)
same,nuclear beta-catenin stimulation,"[1]; stimulation, at 2 µM",0.2%
same,insulin secretion stimulation,[2],-0.5% (active)
same,viability decrease,[3],1.95% (inactive)
same,tube area decrease,[4],8.4% (inactive)
same,GLP1 secretion stimulation,[5],1.9% (inactive)
same,inhibition of viability,[6],7% (inactive)
same,viability decrease (inhibition),[7],14.1% (inactive)
same,viability decrease (inhibition),[8],13.8% (inactive)
same,inhibition,[9],-1.59% (inactive)
same,red/green cell ratio (normalised),[10],1 (inactive)
same,normalised cell number,[10]; [21],0.74
same,normalised cell number,[10]; [22],0.74
same,fold change,[20]; [25],0.973 (inactive) and 0.954 (inactive) and 0.851 (inactive)
same,fold change,[20]; [26],2.25 and 1.29 and 0.783
same,cell count,[20]; [27],11100 and 8530 and 11400
same,cell count,[20]; [28],11400 and 8940 and 13400
same,z-score,[11]; [23],0.171 (inactive)
same,z-score,[11]; [24],-0.0568
same,log fold change Tl+ flux,[12],0.0308 (inactive)
same,log fold change Tl+ flux,[13],0.0173 (inactive)
same,log fold change Tl+ flux,[14],-0.0418 (inactive)
same,log fold change Tl+ flux,[15],-0.0354 (inactive)
same,log fold change Tl+ flux,[16],0.00552 (inactive)
same,log fold change Tl+ flux,[17],0.00729 (inactive)
same,log fold change Tl+ flux,[18],-0.0404 (inactive)
